Shown are actives, neighbours in structure and some others; about 3.3% of the full set was active somewhere.
SIRT5 inh – inhibitors of human sirtuin-5 desuccinylase; Q9NXA8; Purified SirT5, succinyl-peptide AMC, trypsin-coupled fluorescence; inhibition, % at 15 µM; 330,000 tested, 1.1% active; AID 652115; in the data active = inhibition above about 15%
FGF22 binding – shifts melting point of recombinant human FGF22; 340,000 tested, 1.5% active; recombinant FGF22 thermal shift, SYPRO orange fluorescence; percent of sucrose octasulfate shift, DMSO zero; Q9HCT0; activity (Tm shift, normalised), % at 9.99 µM;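 active = mean Tm shift, scaled 0 neutral to 100 positive control, at about 1.3% or above, every replicate too, limit read from the data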
Target sequence (Q9HCT0 whole entry, looked up): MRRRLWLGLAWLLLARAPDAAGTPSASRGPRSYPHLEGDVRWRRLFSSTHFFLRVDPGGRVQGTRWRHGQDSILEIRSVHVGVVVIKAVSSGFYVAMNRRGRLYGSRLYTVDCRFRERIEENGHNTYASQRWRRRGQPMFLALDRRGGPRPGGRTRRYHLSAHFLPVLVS
CASP6 VEID inh – caspase-6 (human) enzyme inhibition. purified caspase-6, Z-VEID-R110 cleavage fluorescence. AID 686996. inhibition, % at 12.5 µM. P55212. 350,000 tested, 0.53% active;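 active = mean inhibition across replicates at least about 35%, with every replicate also reaching that limit, limit read from the data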;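 also: 0% = median of neutral control wells and 100% = no fluorescence left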
Target sequence (P55212 24-179 limits assumed): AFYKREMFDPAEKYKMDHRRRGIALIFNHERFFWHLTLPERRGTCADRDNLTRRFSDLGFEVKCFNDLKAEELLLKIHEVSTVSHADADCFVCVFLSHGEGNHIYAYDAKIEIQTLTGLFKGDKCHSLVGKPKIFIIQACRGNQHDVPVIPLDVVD
Target sequence (P55212 194-293 limits assumed): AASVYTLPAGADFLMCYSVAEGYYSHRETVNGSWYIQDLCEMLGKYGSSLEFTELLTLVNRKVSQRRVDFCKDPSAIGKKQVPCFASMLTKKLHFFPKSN
GSIS activator – GLuc luminescence reporter in INS-1E cells, primary screen for activators of glucose-dependent secretion of insulin. INS-1E GLuc reporter insulin secretion, 2-3 h. activation, % at 16.6 µM. 370,000 tested, 0.61% active. AID 743287;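 active = lowest replicate activation of at least 40%, so every replicate reaches that level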;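 also: 0% = median of neutral control wells and 100% = median of IBMX positive control wells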
ERAP1 HTS inh – inhibitors of human ERAP1 aminopeptidase | 340,000 tested, 0.15% active | recombinant ERAP1, Leu-AMC fluorescence, 60 min | AID 652197 | Q9NZ08 | inhibition, % at 10.7 µM;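 active = mean replicate inhibition of at least 30%, or all replicates individually reaching that 30% level; inactive = mean below 30% and not every replicate reaching it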;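 also: 0% = neutral control wells and 100% = L-leucinethiol positive control wells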
* hit, by the source's call; · = not tested or not shown; ! = repeats disagree.

SMILES | SIRT5 inh | FGF22 binding | CASP6 VEID inh | GSIS activator | ERAP1 HTS inh
Fc1ccc(C(CNC(=S)NC2CCCCC2)N2CCOCC2)cc1 (configuration not stated) | -21 | 43* | -4 | -27 | -3
NS(=O)(=O)c1ccc(NC(=O)COC(=O)c2cn(-c3ccccc3)nc2-c2ccc(F)cc2)cc1 | · | · | · | 65* | ·
COCC#Cc1cnc2c(c1)C(=O)N([C@@H](C)CO)C[C@H](C)[C@H](CN(C)C(=O)Cc1ccncc1)O2 | -2 | 0 | 3 | 4 | 0
CO[C@@H]1CN(C)C(=O)c2ccc(NC(=O)c3cnccn3)cc2OC[C@@H](C)NC[C@H]1C | 15* | 0 | -2 | 5 | -4
COc1ccccc1-c1ccc2n(c1=O)C[C@H]1[C@H](CO)[C@@H](C(=O)N3CCCCC3)[C@@H]2N1CC1CC1 | -4 | 0 | 2 | 7 | 0
O=C(c1ccc([N+](=O)[O-])cc1)N1CCSC1c1ccc(Br)cc1 (configuration not stated) | -3 | 0 | -1 | 13 | 0
N/C(=N\OC(=O)c1ccco1)c1ccccn1 | -2 | 43* | 1 | -2 | 0
COc1cccc(NC(=O)N2[C@@H]3CNC[C@H]2C3c2ccc(-c3cccc(C(=O)N(C)C)c3)cc2)c1 (some centres not stated) | -1 | 0 | -3 | 2 | -3
COc1cc(Br)c(C(=O)c2nccc3cc(OC)c(OC)cc23)cc1OC | 1 | 0 | 97* | 20 | 6
O=C(C[C@@H]1CC[C@H](NC(=O)Nc2ccccc2F)[C@@H](CO)O1)NCc1ccc(-c2ccccc2)cc1 | 2 | 0 | 3 | -4 | 1
CC(NC1CCCC1)c1ccccc1 (configuration not stated) | 4 | 44* | -1 | 13 | -5
CCOc1cc(/C=C/c2cccc[n+]2C)ccc1OCC(=O)Nc1ccc(C)cc1 | 2 | 0 | · | 1 | 73*
O=C1C=C(Nc2ccccc2)c2ccccc2C1=O | 0 | 0 | 97* | -27 | 3
CCn1c(SCC(=O)NCc2ccccc2)nnc1C(CO)NC(=O)c1ccccc1 (configuration not stated) | -1 | 0 | 5 | 3 | 32*
CC(C)C[C@H](NC(=O)c1nc[nH]c1C(=O)NC1CCNCC1)C(=O)OC(C)(C)C | 17* | 0 | 6 | · | -3
O=C(C[C@@H]1CC[C@@H]2[C@H](COC[C@H](O)CN2Cc2cc(F)ccc2F)O1)NCc1ccc(F)cc1 | -4 | 1 | -1 | -13 | 1
C[C@H](CO)N1C[C@H](C)[C@@H](CN(C)Cc2cccc(C(=O)O)c2)Oc2cc(C#CCC3CCCC3)ccc2S1(=O)=O | 16* | 0 | · | · | ·
C[C@H](CO)N1C[C@H](C)[C@@H](CN(C)C(=O)NC2CCCC2)Oc2ncc(C3=CCCC3)cc2C1=O | -1 | 0 | 2 | -1 | 2
CNC[C@H]1Oc2ccc(NC(=O)C3CCCCC3)cc2C(=O)N([C@@H](C)CO)C[C@@H]1C | · | 0 | -2 | 0 | 0
O=Cc1ccc(-c2ccccc2C(=O)O)o1 | -3 | 43* | 8 | -9 | 2
O=S(=O)(c1ccc(F)cc1)N1CCCCN2[C@H](C1)[C@H](c1ccc(C#CC3CCCC3)cc1)[C@@H]2CO | 18* | -1 | 0 | · | 3
CCCCCCn1c(=O)n2n(c1=O)C[C@]1(OC(=O)Nc3cccs3)CN(S(=O)(=O)c3ccc(C)cc3)C[C@]1(O)C2 | -2 | 0 | 11 | -9 | -3
CC(=O)Nc1cccc(Nc2nc(-c3ccccc3F)nc3ccccc23)c1 | 4 | 43* | 2 | -5 | 10
Cc1noc(C)c1S(=O)(=O)Nc1ccc2c(c1)C(=O)N([C@@H](C)CO)C[C@H](C)[C@@H](CN(C)Cc1ccc(C(F)(F)F)cc1)OCCCC[C@H](C)O2 | 24*! | 0 | -1 | -36 | 11
C=CCNC(=O)COc1ccc(S(=O)(=O)N2CCCC2)cc1 | 5 | 0 | 0 | -3 | 4
SMILES | SIRT5 inh | FGF22 binding | CASP6 VEID inh | GSIS activator | ERAP1 HTS inh
O=C(Cc1ccccc1)N1CC2(C1)[C@@H](c1ccccc1)[C@@H](CO)N2C(=O)c1cccnc1 | 2 | · | -1 | -4 | -4
COCC(=O)N(C)C[C@H]1Oc2cc(-c3ccc(F)cc3)ccc2S(=O)(=O)N([C@H](C)CO)C[C@H]1C | -4 | 0 | -1 | -4 | -1
O=[N+]([O-])c1cccc(COc2ccccc2CN2CCCCC2)c1 | -7 | 0 | -4 | 56* | -2
CC(C)c1ccc(NC(=O)COc2ccccc2)cc1 | -1 | 0 | -3 | -25 | -1
C[C@@H]1CN([C@H](C)CO)C(=O)c2cc(C#CC3CCCCC3)cnc2O[C@@H]1CN(C)S(C)(=O)=O | -1 | 0 | 2 | 3 | 1
COc1ccc(C=CC(=O)c2ccc(OCc3ccccc3)c(OC)c2)cc1OC | 2 | 0 | · | · | -1
O=C(c1ccccn1)N1C[C@@H]2[C@H](c3ccccc31)[C@@H](CO)N2C(=O)CC1CC1 | · | · | · | 4 | ·
COc1ccccc1-c1ccc(/C=C2/C=C(C)OC2=O)o1 | · | · | · | -21 | ·
COc1ccc(Nc2c3c(nc4ccc(C)cc24)CCC3)cc1 | 25* | 0 | · | 21 | 3
NNC(=O)c1ccc(CN2C(=O)c3cccc4cccc2c34)cc1 | -1 | 44* | 0 | 2 | 3
Cn1c(C(=O)O)cc2c(=O)n3ccccc3nc21 | -43 | 42 | 0 | 7 | -116
CS(=O)(=O)c1ccc(Cl)c(NC(=O)COC(=O)Cc2c[nH]c3ccccc23)c1 | 1 | -1 | 0 | 52* | -1
COc1ccc2c3c([nH]c2c1)[C@@H](CO)N(S(C)(=O)=O)CC31CCN(C(=O)c2ccncc2)CC1 | -1 | 0 | · | 14 | ·
C[C@@H]1CCCCO[C@H](CN(C)C(=O)C2CCCCC2)[C@@H](C)CN([C@@H](C)CO)C(=O)c2cc(NC(=O)c3ccncc3)ccc2O1 | -5 | 0 | -3 | -2 | -4
CCOC(=O)CC1=NN(c2ccccc2)C(=O)/C1=C\c1ccc(N(C)C)cc1 | 113* | 0 | -1 | 0 | -1
O=C(Cn1cc(COc2c(Br)cc(F)cc2Br)nn1)c1ccc(O)cc1 | -7 | 0 | 1 | -51 | 1
COc1ccc(S(=O)(=O)N(C)C[C@H]2OCCCC[C@@H](C)Oc3ccc(NC(=O)Nc4cccc5ccccc45)cc3C(=O)N([C@@H](C)CO)C[C@@H]2C)cc1 | -1 | 1.3* | -4 | 2 | -5
C[C@@H]1CN([C@@H](C)CO)C(=O)c2c(c3ccccc3n2C)-c2ccccc2CO[C@H]1CN(C)Cc1cccc(C(=O)Nc2ccccc2N)c1 | 17* | 0 | 1 | 13 | 0

Compound activity deposited in PubChem BioAssay by Broad Institute.
